Results filed as inconclusive are left out. Active and inactive are the calls of the source. Unless noted, calls come from the whole dose curve; as a rule, active = well fitted curve in the direction sought with a large enough effect; inconclusive = small, poorly fitted or top-dose-only effect, or another doubt; inactive = no such curve, though single readings can be large; an effect the other way counts as inactive or inconclusive.
What was measured:
[1] = qHTS for Inhibitors of Cell Surface uPA Generation: Validation Assay (AID 493164); note: 0% is about no effect
In short: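 RAW 264.7 cells (4000/well) were plated overnight, then exposed for 18 h at 37 C, 5% CO2 to compounds in a 7-point 1:5 titration (2.45 nM–38.3 uM final). Intracellular ATP was read by ATP-Lite luminescence.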

[2] = Validation screen for small molecules that induce DNA re-replication in SW480 colon adenocarcinoma cells (AID 504364); note: 0% is about no effect
In short: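 250 cells/well; compound pinned in; 48 hr, 37 C, 5% CO2; Hoechst added, 40 min; nuclear fluorescence imaged, 405 ex / 500-530 em; re-replication scored as increase in high-intensity nuclei.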

[3] = target: Peptidyl-prolyl cis-trans isomerase NIMA-interacting 1 (Homo sapiens) (UniProt Q13526); assay: qHTS Validation Assay to Find Inhibitors of Pin1 (AID 504536; active = well fitted inhibition curve with a large enough effect in the polarisation, with a control signal flat, not every such curve was filed as active; the % refers to the polarisation;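 note: 0% = full Pin1 enzyme wells and -100% = no-enzyme wells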)
Chain of Peptidyl-prolyl cis-trans isomerase NIMA-interacting 1 (Homo sapiens) (Q13526 whole entry, looked up): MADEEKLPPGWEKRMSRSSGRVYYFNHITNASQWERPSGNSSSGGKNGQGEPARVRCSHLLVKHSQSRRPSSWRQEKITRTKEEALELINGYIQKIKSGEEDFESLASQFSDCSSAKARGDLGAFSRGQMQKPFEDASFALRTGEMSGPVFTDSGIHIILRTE
In short: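 Fluorescence polarization competition: compounds (titration) displace HiFluor-488-labeled Pin1-1b peptide from Pin1 (0.3 uM final) in pH 7.5 HEPES buffer with DTT, 10 min at room temperature; %Activity normalized to no-enzyme wells, curves fitted.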

[4] = target: Phosphoglycerate kinase, glycosomal (Trypanosoma brucei brucei) (UniProt P07378); assay: qHTS Validation Assay to Find Inhibitors of Phosphoglycerate Kinase (AID 504547);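 note: control wells lack PGK and mark full inhibition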
Chain of Phosphoglycerate kinase, glycosomal (Trypanosoma brucei brucei) (P07378 whole entry, looked up): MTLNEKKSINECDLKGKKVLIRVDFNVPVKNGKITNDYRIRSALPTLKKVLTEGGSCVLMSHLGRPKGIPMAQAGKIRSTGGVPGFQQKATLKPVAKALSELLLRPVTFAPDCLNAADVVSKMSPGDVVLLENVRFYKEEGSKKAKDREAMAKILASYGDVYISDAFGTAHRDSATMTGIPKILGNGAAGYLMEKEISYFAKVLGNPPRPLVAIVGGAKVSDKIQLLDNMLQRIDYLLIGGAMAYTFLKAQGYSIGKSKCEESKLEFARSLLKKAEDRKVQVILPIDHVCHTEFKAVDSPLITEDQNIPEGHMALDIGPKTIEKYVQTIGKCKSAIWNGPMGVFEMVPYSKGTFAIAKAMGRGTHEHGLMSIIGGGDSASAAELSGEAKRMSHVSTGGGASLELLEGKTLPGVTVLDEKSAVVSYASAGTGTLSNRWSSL
In short: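 Inhibition of the enzyme is judged by a Kinase-Glo Plus luminescent signal following a one-hour incubation at room temperature. Because 1,3-BPG is unstable, it is made in situ by GAPDH at 100nM final; no-PGK wells define the baseline.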

[5] = target: phosphoglycerate mutase (Leishmania major) (UniProt Q4Q090); assay: qHTS Validation Assay to Find Inhibitors of Phosphoglycerate Mutase (AID 504548); settings: Potency: inhibition qHTS;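 note: end-point luminescence from Kinase-GloPlus after the PGAM reaction; series mostly up to about 58 µM; % is set by controls: 0 for no effect and ±100 for the full control effect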
Chain of phosphoglycerate mutase (Leishmania major) (Q4Q090 1-553): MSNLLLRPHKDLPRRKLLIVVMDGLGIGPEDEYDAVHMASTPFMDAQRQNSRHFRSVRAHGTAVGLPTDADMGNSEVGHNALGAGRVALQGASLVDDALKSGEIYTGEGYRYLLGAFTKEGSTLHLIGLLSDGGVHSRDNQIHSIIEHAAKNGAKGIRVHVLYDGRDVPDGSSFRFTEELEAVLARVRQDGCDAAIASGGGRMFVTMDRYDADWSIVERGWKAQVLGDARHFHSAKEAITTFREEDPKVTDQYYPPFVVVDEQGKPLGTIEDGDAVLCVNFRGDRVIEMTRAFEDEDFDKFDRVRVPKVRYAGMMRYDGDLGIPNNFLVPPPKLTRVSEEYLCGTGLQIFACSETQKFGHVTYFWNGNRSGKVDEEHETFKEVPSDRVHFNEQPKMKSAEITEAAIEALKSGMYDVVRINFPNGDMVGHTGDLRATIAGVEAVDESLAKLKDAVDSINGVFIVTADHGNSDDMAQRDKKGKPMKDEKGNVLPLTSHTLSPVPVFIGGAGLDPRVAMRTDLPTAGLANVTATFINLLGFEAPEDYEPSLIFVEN
In short: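 Inhibition of L. major PGAM was assessed by Kinase-GloPlus luminescence following a 45-minute room-temperature reaction with enzyme at 1.25nM final.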

[6] = target: Ubiquitin carboxyl-terminal hydrolase 1 (Homo sapiens) (UniProt O94782); assay: Inhibitors of USP1/UAF1: Pilot qHTS (AID 504865); note: nearly all actives have a fitted effect of over 35% in size; note: potency is the fitted concentration of half-maximal effect
Chain of Ubiquitin carboxyl-terminal hydrolase 1 (Homo sapiens) (O94782 whole entry, looked up): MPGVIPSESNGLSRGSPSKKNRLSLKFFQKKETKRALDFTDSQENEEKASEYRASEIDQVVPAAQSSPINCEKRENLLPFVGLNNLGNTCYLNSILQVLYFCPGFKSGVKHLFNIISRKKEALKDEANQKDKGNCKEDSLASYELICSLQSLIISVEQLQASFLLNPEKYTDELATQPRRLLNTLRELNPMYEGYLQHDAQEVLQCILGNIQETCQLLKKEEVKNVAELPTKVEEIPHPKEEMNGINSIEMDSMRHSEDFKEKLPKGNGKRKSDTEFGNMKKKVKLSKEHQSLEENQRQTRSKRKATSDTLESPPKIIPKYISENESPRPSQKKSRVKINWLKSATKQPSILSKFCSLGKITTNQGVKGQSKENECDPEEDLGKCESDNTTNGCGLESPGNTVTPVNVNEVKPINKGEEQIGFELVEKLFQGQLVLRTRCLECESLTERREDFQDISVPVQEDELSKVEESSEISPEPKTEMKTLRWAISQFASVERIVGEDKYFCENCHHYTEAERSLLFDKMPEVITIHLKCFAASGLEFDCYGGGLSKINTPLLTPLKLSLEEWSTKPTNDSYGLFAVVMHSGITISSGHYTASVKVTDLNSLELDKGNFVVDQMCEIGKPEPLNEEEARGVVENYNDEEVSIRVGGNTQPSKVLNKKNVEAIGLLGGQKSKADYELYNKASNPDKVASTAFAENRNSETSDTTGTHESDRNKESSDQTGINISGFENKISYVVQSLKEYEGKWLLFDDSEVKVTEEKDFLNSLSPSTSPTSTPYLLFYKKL
In short: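 In 50mM HEPES pH 7.8 containing 0.5mM EDTA, 1mM TCEP, 0.1 mg/ml BSA and 0.01% Tween-20, 1nM USP1/UAF1 is exposed to compound for 15 min, then Ub-Rho (150nM final) is added and fluorescence is read over time.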

[7] = qHTS for Inhibitors of ATXN expression: Validation of Cytotoxic Assay (AID 588349); note: % is set by controls: 0 for no effect and ±100 for the full control effect
In short: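 Read-out: ATP-based luminescence (CellTiter Glo) reflecting viability of HEK293 cells after 72 hr incubation at 37 degrees C with a concentration series of each compound.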

[8] = qHTS for Inhibitors of ATXN expression: Validation (AID 588378); note: series mostly up to about 57 µM; % is set by controls: 0 for no effect and ±100 for the full control effect; nearly all actives have a fitted effect of over 75% in size
In short: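 Compounds were pinned onto attached HEK293 cells carrying an ATXN2-firefly luciferase construct and incubated 24 hrs at 37 degrees C. Each well then received a fluorescent viability reagent followed by luciferase substrate for end-point luminescence.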

[9] = target: Galactokinase (Homo sapiens) (UniProt P51570); assay: qHTS Validation Assay for Inhibitors of Human Galactokinase (GALK) (AID 493189); note: 0% is about no effect
Chain of Galactokinase (Homo sapiens) (P51570 whole entry, looked up): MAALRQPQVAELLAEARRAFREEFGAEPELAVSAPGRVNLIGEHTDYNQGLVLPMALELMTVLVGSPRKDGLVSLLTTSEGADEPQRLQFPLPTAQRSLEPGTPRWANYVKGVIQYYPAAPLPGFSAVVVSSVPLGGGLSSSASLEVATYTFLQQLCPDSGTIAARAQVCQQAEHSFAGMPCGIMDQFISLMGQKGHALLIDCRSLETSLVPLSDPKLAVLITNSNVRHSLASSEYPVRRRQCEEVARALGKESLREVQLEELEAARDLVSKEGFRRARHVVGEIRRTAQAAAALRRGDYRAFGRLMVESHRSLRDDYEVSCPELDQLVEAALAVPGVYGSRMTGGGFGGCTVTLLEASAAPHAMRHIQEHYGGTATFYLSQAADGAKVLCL
In short: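 5 nM GALK / 100 uM galactose / 35 uM ATP, 20 mM HEPES pH8.0, 5 mM MgCl2, 60 mM NaCl, 1 mM DTT, 0.01% BSA (final). RT 1 h; Kinase-Glo Plus luminescence.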

[10] = target: DNA dC->dU-editing enzyme APOBEC-3G (Homo sapiens) (UniProt Q9HC16); assay: qHTS for inhibitors of Vif-A3G interactions: Validation (AID 588379); note: 0% is about no effect
Chain of DNA dC->dU-editing enzyme APOBEC-3G (Homo sapiens) (Q9HC16 whole entry, looked up): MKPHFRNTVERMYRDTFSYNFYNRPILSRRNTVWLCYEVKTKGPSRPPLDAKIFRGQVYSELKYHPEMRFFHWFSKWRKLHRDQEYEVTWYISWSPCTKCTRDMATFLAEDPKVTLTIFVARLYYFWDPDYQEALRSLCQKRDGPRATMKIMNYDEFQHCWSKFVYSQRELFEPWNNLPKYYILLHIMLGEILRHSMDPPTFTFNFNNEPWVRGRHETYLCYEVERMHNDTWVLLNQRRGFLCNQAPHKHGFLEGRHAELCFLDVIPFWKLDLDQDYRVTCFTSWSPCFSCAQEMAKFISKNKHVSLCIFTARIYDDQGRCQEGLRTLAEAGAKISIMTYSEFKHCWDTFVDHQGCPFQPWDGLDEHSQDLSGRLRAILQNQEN
In short: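 HeLa cells stably expressing Vif and A3G-eYFP, 700 cells/well, incubated overnight at 37 deg C, then exposed to compound overnight at 37 deg C. Inhibition of Vif-mediated degradation read as increased yellow fluorescence (Ex 488/Em 500-530) by laser-scanning cytometry.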

[11] = target: Androgen receptor (Homo sapiens) (UniProt P10275); assay: qHTS assay for small molecule agonists of androgen receptor signaling (AID 588515; active = well fitted curve in the direction sought with a large enough effect in the signal ratio, with a control signal flat; the % refers to the signal ratio; note: % is set by controls: 0 for no effect and ±100 for the full control effect); settings: AR-UAS-bla HEK293, beta-lactamase ratio, agonist 16 h; hits give high values
Chain of Androgen receptor (Homo sapiens) (P10275 whole entry, looked up): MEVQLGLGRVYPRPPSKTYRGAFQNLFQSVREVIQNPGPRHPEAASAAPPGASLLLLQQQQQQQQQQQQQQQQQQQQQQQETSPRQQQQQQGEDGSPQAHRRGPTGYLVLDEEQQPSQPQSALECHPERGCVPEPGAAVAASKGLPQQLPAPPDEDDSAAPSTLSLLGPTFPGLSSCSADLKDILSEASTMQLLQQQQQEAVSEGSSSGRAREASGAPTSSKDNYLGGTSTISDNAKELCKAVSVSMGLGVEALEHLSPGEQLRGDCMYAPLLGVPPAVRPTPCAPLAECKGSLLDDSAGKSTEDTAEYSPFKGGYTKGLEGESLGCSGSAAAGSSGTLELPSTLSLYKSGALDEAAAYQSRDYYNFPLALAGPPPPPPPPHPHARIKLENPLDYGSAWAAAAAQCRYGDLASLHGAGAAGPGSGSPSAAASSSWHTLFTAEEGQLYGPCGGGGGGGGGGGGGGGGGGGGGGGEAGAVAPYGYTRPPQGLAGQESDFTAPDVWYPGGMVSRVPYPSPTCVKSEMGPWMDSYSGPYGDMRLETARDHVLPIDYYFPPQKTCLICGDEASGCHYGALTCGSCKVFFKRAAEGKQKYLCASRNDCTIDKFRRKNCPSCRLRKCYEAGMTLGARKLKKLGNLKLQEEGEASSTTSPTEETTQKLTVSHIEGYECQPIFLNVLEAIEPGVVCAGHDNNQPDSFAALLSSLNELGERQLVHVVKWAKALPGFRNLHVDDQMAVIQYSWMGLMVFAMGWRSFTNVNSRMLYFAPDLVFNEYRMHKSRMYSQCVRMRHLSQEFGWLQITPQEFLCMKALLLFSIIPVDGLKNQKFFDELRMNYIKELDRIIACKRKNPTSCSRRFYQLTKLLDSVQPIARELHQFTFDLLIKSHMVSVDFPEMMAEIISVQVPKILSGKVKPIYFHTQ
In short: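 EC50 and efficacy came from Hill fits of titrations (up to 92 uM) normalized to 30 nM R1881 as 100% and DMSO as 0%. Compound exposure was 16 h at 37 C on AR-UAS-bla HEK293 cells, with a 405/460/530 nm CCF4 fluorescence read.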

[12] = target: Androgen receptor (Homo sapiens) (UniProt P10275); assay: qHTS assay for small molecule antagonists of androgen receptor signaling (AID 588516; active = well fitted curve in the direction sought with a large enough effect in the signal ratio, with a control signal flat, not every such curve was filed as active; the % refers to the signal ratio; note: % is set by controls: 0 for no effect and ±100 for the full control effect)
In short: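 Cells were plated and incubated 5 h, compounds added in titration, then R1881 (10 nM final) as agonist. After 16 h at 37 C, CCF4 substrate was loaded for 2 h at room temperature and fluorescence measured.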

[13] = target: Bile acid receptor (Homo sapiens) (UniProt Q96RI1); assay: qHTS assay for small molecule antagonists of farnesoid X receptor signaling (AID 588526; calls by dose curve; note: % is set by controls: 0 for no effect and ±100 for the full control effect)
Chain of Bile acid receptor (Homo sapiens) (Q96RI1 whole entry, looked up): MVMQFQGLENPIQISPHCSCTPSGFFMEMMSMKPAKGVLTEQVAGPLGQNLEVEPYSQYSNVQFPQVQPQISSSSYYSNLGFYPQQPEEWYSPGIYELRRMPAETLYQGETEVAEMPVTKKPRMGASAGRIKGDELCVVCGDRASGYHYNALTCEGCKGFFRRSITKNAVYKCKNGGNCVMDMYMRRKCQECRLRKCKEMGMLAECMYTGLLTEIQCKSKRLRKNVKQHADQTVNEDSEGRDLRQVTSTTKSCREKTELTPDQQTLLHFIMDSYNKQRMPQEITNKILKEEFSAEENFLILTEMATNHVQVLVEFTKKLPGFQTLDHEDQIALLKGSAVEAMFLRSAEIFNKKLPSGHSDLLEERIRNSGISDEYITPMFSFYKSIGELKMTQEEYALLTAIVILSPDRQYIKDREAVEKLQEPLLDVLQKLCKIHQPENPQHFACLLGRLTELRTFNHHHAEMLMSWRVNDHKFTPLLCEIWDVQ
In short: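 Beta-lactamase reporter antagonist mode: HEK293T FXR-UAS-bla cells, titrated compound, CDCA stimulation, 16 h 37 C, CCF4 dye 2 h RT. Data normalized to CDCA 50 uM and DMSO; Hill-fit IC50.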

[14] = target: Glucocorticoid receptor (Homo sapiens) (UniProt P04150); assay: qHTS assay for small molecule agonists of glucocorticoid receptor signaling (AID 588532; active = well fitted curve in the direction sought with a large enough effect in the signal ratio, with a control signal flat; the % refers to the signal ratio;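 note: 100% = dexamethasone at 0.1 µM and 0% = DMSO only wells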); settings: HeLa MMTV-bla, beta-lactamase ratio, agonist, 18 h; hits give high values; percent of dexamethasone control, DMSO zero
Chain of Glucocorticoid receptor (Homo sapiens) (P04150 whole entry, looked up): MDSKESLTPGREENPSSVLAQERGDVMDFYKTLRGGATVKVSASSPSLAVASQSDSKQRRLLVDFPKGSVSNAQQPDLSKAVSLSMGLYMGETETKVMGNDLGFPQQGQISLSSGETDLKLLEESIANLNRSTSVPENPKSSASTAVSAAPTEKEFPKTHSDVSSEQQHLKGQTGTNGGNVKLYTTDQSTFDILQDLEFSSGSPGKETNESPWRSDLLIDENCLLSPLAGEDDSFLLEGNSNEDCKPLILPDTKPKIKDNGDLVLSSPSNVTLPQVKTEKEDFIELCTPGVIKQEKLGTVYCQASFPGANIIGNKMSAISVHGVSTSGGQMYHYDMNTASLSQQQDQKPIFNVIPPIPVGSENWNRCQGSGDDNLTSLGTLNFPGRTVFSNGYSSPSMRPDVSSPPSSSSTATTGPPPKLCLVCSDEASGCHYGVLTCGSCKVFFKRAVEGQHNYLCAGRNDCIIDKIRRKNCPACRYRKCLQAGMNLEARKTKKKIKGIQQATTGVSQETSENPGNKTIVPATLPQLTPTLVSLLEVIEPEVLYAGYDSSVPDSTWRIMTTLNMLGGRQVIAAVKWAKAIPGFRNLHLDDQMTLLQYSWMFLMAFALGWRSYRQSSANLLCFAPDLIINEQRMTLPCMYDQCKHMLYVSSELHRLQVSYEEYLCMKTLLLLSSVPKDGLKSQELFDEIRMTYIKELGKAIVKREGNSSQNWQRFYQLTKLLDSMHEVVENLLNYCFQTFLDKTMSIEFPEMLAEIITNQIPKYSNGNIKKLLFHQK
In short: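 Using MMTV-bla HeLa cells in medium with 1% stripped FBS and 25 mM HEPES, compounds were titrated and incubated overnight-length (18 h). Beta-lactamase cleavage of CCF4 was quantified by dual-emission fluorescence.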

[15] = target: Glucocorticoid receptor (Homo sapiens) (UniProt P04150); assay: qHTS assay for small molecule antagonists of glucocorticoid receptor signaling (AID 588533; active = well fitted inhibition curve with a large enough effect in the signal ratio, with a control signal flat, not every such curve was filed as active; the % refers to the signal ratio)
In short: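 Antagonist-mode qHTS: compound titrations added to GRE-bla HeLa cells, then dexamethasone 2 nM final; 18 h, 37 C. CCF4 FRET fluorescence normalized to dexamethasone and DMSO; IC50 from Hill fit.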

CCN1C(=O)C=CC1=O
inactive: outcome [1] | Potency [2] | Potency [3] | Potency [4] | Potency [5] | Potency [6] | Potency [7] | Potency [8]

CC(O)C(O)[C@H]1CNc2nc(N)[nH]c(=O)c2N1 (stereo partly specified)
inactive: outcome [1] | Potency [3] | Potency [4] | Potency [5] | Potency [6] | Potency [7] | Potency [8]

CNCCNS(=O)(=O)c1cccc2cnccc12
inactive: Potency [2] | Potency [3] | Potency [5] | Potency [6] | Potency [7]

CCC1(O)CC2CN(CCc3c([nH]c4ccccc34)[C@@](C(=O)OC)(c3cc4c(cc3OC)N(C=O)C3[C@]45CCN4CC=C[C@@](CC)([C@@H](OC(C)=O)[C@]3(O)C(=O)OC)[C@H]45)C2)C1 (stereo partly specified)
inactive: outcome [1] | Potency [9] | Potency [3] | Potency [4] | Potency [5] | Potency [6]

CN(CC[C@@H](Oc1ccc(C(F)(F)F)cc1)c1ccccc1)CC(=O)O
inactive: outcome [1] | Potency [3] | Potency [4] | Potency [5] | Potency [6] | Potency [7] | Potency [8]

N#C/C(=C\c1ccc(O)c(O)c1)C(=O)NCCCNC(=O)/C(C#N)=C/c1ccc(O)c(O)c1
inactive: outcome [1] | Potency [9] | Potency [8]

O=c1ccn([C@@H]2O[C@H](COP(=O)(O)OP(=O)(O)O)[C@@H](O)[C@H]2O)c(=O)[nH]1
inactive: Potency [9] | Potency [2] | Potency [3] | Potency [5] | Potency [6] | Potency [7]

O=C(O)CCC/C=C\C[C@@H]1[C@@H](/C=C/[C@H](O)C2Cc3ccccc3C2)[C@@H](F)C[C@@H]1O
inactive: outcome [1] | Potency [3] | Potency [4] | Potency [5] | Potency [6] | Potency [7] | Potency [8]

CC[C@H](NC(=O)c1c(C)c(-c2ccccc2)nc2ccccc12)c1ccccc1
inactive: Potency [9] | Potency [5] | Potency [6] | Potency [7] | Potency [10]

C=CCNc1ncnc2ccc(Br)cc12
inactive: Potency [3] | Potency [4] | Potency [5] | Potency [6] | Potency [7] | Potency [8]

O=c1[nH]c2ccccc2c2ccccc12
inactive: Potency [9] | Potency [2] | Potency [3] | Potency [4] | Potency [5] | Potency [6] | Potency [7] | Potency [8]

CN(C)CCCc1cc(C(=O)Nc2ccc(-c3ccncc3)cc2)ccc1O
inactive: outcome [1] | Potency [3] | Potency [5] | Potency [6] | Potency [7] | Potency [8] | Potency [10]

COc1ccc2c(c1)c(CC(=O)O)c(C)n2C(=O)c1ccccc1
inactive: outcome [1] | Potency [2] | Potency [3] | Potency [4] | Potency [5] | Potency [6] | Potency [7] | Potency [8]

CCCc1c(OCCCOc2ccc(OCC(=O)O)cc2)ccc(C(C)=O)c1O
active: Potency [6] 79.4 µM
inactive: outcome [1] | Potency [2] | Potency [3] | Potency [4] | Potency [5] | Potency [7] | activation [11] -2.09% | outcome [12] | outcome [13] | activation [14] -12.7% | Potency [15]

Nc1ncnc2c1c(-c1ccc(Oc3ccccc3)cc1)cn2C1CCCC1
inactive: outcome [1] | Potency [9] | Potency [3] | Potency [4] | Potency [5] | Potency [6]

CN(C)S(=O)(=O)c1ccc2c(c1)/C(=C/c1cc3c([nH]1)CCCC3)C(=O)N2
active: Potency [6] 25.1 µM
inactive: outcome [1] | Potency [9] | Potency [4] | Potency [5] | Potency [7] | Potency [8]

CCCCCCCCCC[Si](C)(C)CCC(=O)NC(Cc1ccc(C)cc1)c1ccccc1 (stereo unspecified)
inactive: outcome [1] | Potency [2] | Potency [3] | Potency [4] | Potency [5] | Potency [6] | Potency [7] | Potency [8]

— PubChem BioAssay (NCATS)
